Hit rate of the full screen: of about 340,000 compounds, about 3,300 (0.97%) were called active. This is one part of a sample in which actives are shown more often than they occur. Unmarked numbers belong to inactive results.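 How the source made its calls: active means inhibition above the mean over all tested compounds plus 3 SD (cut at about 30% in these data); inactive means the rest.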

Usually inhibition stands for the relative decrease from the control value, in per cent.

The assay has as its target Platelet-activating factor acetylhydrolase 2, cytoplasmic (Homo sapiens) (UniProt Q99487). Briefly: PAFAH2 enzyme inhibitors, primary screen, biochemical, fluorescence polarization, human (AID 492956).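 Further: inhibitors block probe labeling of enzyme so polarization drops; 0% = enzyme with DMSO and 100% = wells lacking PAFAH2 protein.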 As to conditions: recombinant PAFAH2, FP-rhodamine activity probe, at 3.39 µM, active compounds read high. Background: In fluorescence polarisation assays a small probe gives low polarisation when free and higher when bound to something large.
On to `COc1ccc(S(=O)(=O)N2CCOCC2)cc1NC(=O)c1ccc(OCC(C)C)c(OC)c1`, for which the inhibition is 4.28%.

Regarding `COc1ccc(C(=O)NCC(=O)N/N=C/c2cccnc2)cc1`, the inhibition is -1.33%. In the case of `O=[N+]([O-])c1cccc(/C([O-])=C(/C(=S)Nc2ccccc2F)[n+]2ccccc2)c1` it was -4.94%; in that of `O=c1oc2ccccc2c(NC2CCCCC2)c1NS(=O)(=O)c1ccc(Cl)cc1`, 5.54%; in that of `COc1ccc(S(=O)(=O)N2CCOCC2)cc1NC(=O)COc1ccccc1`, 6.32%. In the case of `O=C(Cc1ccc(S(=O)(=O)N2CCOCC2)s1)NCCOc1ccccc1F` it was 38.8% (active); in that of `Cc1cc(C)n(CCNCc2c(C(=O)N3C[C@@H](C)O[C@@H](C)C3)nc3ccc(Cl)cn23)n1`, 0.53%.

Turning to `O=C(COC(=O)c1ccccc1SCC(=O)N1CCCC1)Nc1ccccc1OC(F)F`, the inhibition is 49.4% (active). In the case of `Cc1cc(NC(=O)COC(=O)/C=C/c2ccc(C)o2)no1` it was 33.3% (active); in that of `COc1ccccc1/C=C/C(=O)OCC(=O)NC1CCCCCC1`, 93.2% (active); in that of `O=C(CN(Cc1ccccc1)C(=O)c1ccc2c(c1)OCCO2)NCc1ccc2c(c1)OCO2`, 1.54%. To `O=C1C=C(NS(=O)(=O)c2ccccc2)C(=O)c2ccccc21` belongs 5.32%; to `Cc1ccc(NC(=O)CN(C)S(=O)(=O)c2cnc[nH]2)cc1C`, 4.95%; to `CCOC(=O)C1C(=O)OC2(CCCC2)C1C(=O)OCC` (stereo not drawn), -3.56%.

On to `COC(=O)c1cc(C(=O)OCC(=O)Nc2cc(C)on2)cc([N+](=O)[O-])c1`, for which the inhibition was -6.33%.

In the case of `COc1ccc(COC(=O)c2ccc(Cl)c(S(=O)(=O)N3CCOCC3)c2)cc1F`, the inhibition is 8%. In the case of `CC1CC(C)CN(c2ccc(S(=O)(=O)N3CCOCC3)cc2)C1` (stereo not drawn) it was 13.7%. To `C[C@H](NC(=O)c1ccccc1Cl)C(=O)OCC(=O)N1CCN(c2ccccc2)CC1` belongs -2.12%. In the case of `CCOC(=O)C1CCN(c2c(Nc3cc(C)cc(C)c3)c(=O)c2=O)CC1`, the inhibition is 7.85%. To `CC(OC(=O)c1ccc(S(=O)(=O)N2CCOCC2)cc1)c1ccccc1` (stereo not drawn) belongs 2.29%; to `O=C1C(Cl)=C(Oc2ccccc2)C(=O)c2ccccc21`, 43.1% (active). `COc1cccc(C2=CC(=O)C[C@H](c3ccc(F)cc3)C2)c1OC`: the inhibition was -13.9%. Consider `Cc1c(C)c2c(OCC(=O)NCCCO)cc3c(c2oc1=O)CCC(C)(C)O3`, for which the inhibition is 72.5% (active). Take `Cc1cc(N)n(-c2ccc(S(=O)(=O)N3CCCC3)cc2[N+](=O)[O-])n1`: the inhibition is 3.65%. To `CCOC(=O)C1C(=O)C=C(c2ccc(OC)cc2)CC1c1ccco1` (stereo not drawn) belongs 6.12%; to `CCCCN(C(=O)/C=C/c1ccco1)c1c(N)n(CC(C)C)c(=O)[nH]c1=O`, -7.37%; to `CCN(CC)c1ccc(NC(=O)CN2C(=O)NC3(CCc4ccccc43)C2=O)cc1` (stereo not drawn), -0.31%. `COC(=O)c1cc(OCC(=O)NC2CCCc3ccccc32)cc(C(=O)OC)c1` (stereo not drawn): the inhibition was 0.45%. In the case of `O=C(COc1ccc(Cl)cc1)Nc1ccccc1CO` it was 0.9%; in that of `C=CCN(C(=O)Cn1ncc2c1-c1cc(C)ccc1OC2)c1ccccc1`, 7.42%; in that of `NNC(=O)C1CC(O)CN1S(=O)(=O)c1ccc(Cl)cc1` (stereo not drawn), -7.58%. As to `COc1ccc(C2(CNC(=O)Cc3ccc(OC)c(OC)c3)CCCC2)cc1`, the inhibition is 0.3%.

Regarding `CCc1ccc(C2C(C#N)=C(N)N(N3CCOCC3)C3=C2C(=O)CC(C)(C)C3)s1` (stereo not drawn), the inhibition is 0.28%.

Turning to `CCOc1ccc(S(=O)(=O)N2CCCCC2)cc1NC(=O)CN1CCCC1c1cccs1` (stereo not drawn), the inhibition is -0.88%. To `O=c1c2c(nc3cc(-c4cccc(Cl)c4)[nH]n13)CCCC2` belongs 2.97%; to `Cc1c2cnn(CC(=O)NCCCN3CC(C)CC(C)C3)c(=O)c2c(C)n1Cc1ccc(Cl)cc1` (stereo not drawn), 5.22%. To `Cc1cc(C)cc(C(=O)OCC(=O)NCCNC(=O)COC(=O)c2cc(C)cc(C)c2)c1` belongs 3.14%; to `COc1ccc(NC(=O)COC(=O)c2n[nH]c3ccccc23)c(OC)c1`, 7.22%. In the case of `N#Cc1cccc(NC(=O)COC(=O)c2ccccc2C(=O)c2ccc(Cl)c([N+](=O)[O-])c2)c1` it was 58.9% (active).

On to `CCc1nnc(SCc2cccc(F)c2)nc1CC`, for which the inhibition is 0.34%. For `O=C(COC(=O)[C@H](Cc1ccccc1)NC(=O)c1cccs1)Nc1cc(F)ccc1F`, the inhibition was 4.42%.

For `COc1ccc(-n2c(C)nn(CC3CC3)c2=O)cc1`, the inhibition was 0.47%. On to `CC1CN(C(=O)c2ccc([N+](=O)[O-])s2)CC(C)O1` (stereo not drawn), for which the inhibition is 5.08%. In the case of `O=C(Nc1cccc2c1CCCC2)C1CCN(C(=O)NC2CCCCC2)CC1` it was -4.67%; in that of `Cc1cc(C(=O)OCC(=O)c2c(N)n(C)c(=O)n(C)c2=O)c(C)o1`, 10.2%.

Take `COCCCn1c(SCC(=O)Nc2oc(C)c3c(C)n[nH]c(=O)c23)nc2sc3c(c2c1=O)CCC3`: the inhibition is -2.08%.

Consider `COc1ccc(C(=O)O/N=C(\N)Cc2ccc(Cl)cc2Cl)cc1OC`, for which the inhibition is 85.3% (active). In the case of `CS(=O)(=O)Nc1ccccc1C(=O)OCC(=O)NC1CC1` it was 9.45%. For the compound `Cc1ccc(NC(=O)C(=O)NCC2CCN(C(=O)c3cccc([N+](=O)[O-])c3)CC2)cc1`, the inhibition was 3.36%. In the case of `O=C(NC1=CC(=O)c2ccccc2C1=O)c1ccccc1` it was 45.2% (active); in that of `S=C(NCc1ccco1)NCc1ccccc1Cl`, 2.25%.

`c1coc(-c2nc3nc4ccccc4n3nc2-c2ccco2)c1`: the inhibition is 45.7% (active). In the case of `COc1ccc(NS(=O)(=O)c2ccc(C)c(C(=O)NCC(c3cccs3)N3CCOCC3)c2)cc1` (stereo not drawn) it was 7.05%. To `Cc1ccc(-c2nn(-c3ccc(F)cc3)cc2C(=O)NCC(c2cccs2)N2CCOCC2)cc1` (stereo not drawn) belongs 3.21%. In the case of `O=C(COC(=O)/C=C/c1ccc(S(=O)(=O)N2CCCCCC2)cc1)NCc1ccccc1Cl` it was 33.9% (active); in that of `COc1ccccc1N1CC(C(=O)Nc2ccc(S(=O)(=O)N3CCOCC3)cc2)CC1=O` (stereo not drawn), 2.45%.

Take `CCC(CC)c1nnc(NC(=O)c2nn(C)c(=O)c3ccccc23)s1`: the inhibition is 0.88%.

Take `CC(C)NS(=O)(=O)c1ccc(OCC(=O)NC2CCCCCC2)cc1`: the inhibition is 5.5%.
